Results from the antibiotic and cytotoxicity screens of Wong et al. (2023).
Among all 39,000 compounds or so, about 3,300 (8.5%) were called active. What follows is part of a selection rich in actives, with near analogues and random picks from the rest.

test system: HepG2; assay: cytotoxicity call (relative viability < 0.9); details: 10 µM

Row | SMILES | cytotoxicity call
1 | C[C@@H]1CCCCO[C@@H](CN(C)C(=O)c2ccncc2)[C@@H](C)CN([C@@H](C)CO)C(=O)c2cc(NC(=O)C3CCCCC3)ccc2O1 | inactive
2 | CC(C)N1C[C@H](C)[C@@H](CN(C)Cc2ccc(Oc3ccccc3)cc2)Oc2c(cccc2-c2nnc(-c3ccncc3)o2)C1=O | inactive
3 | C[C@@H]1CCCCO[C@@H](CN(C)S(=O)(=O)c2ccc(Cl)cc2)[C@H](C)CN([C@H](C)CO)C(=O)c2cc(NC(=O)c3ccccc3)ccc2O1 | inactive
4 | C[C@@H]1CN([C@@H](C)CO)C(=O)Cc2cc(NS(=O)(=O)c3cn(C)cn3)ccc2O[C@H]1CN(C)Cc1ccc2c(c1)OCO2 | inactive
5 | Cc1ccc(S(=O)(=O)N(C)C[C@@H]2OCCCC[C@H](C)Oc3ccc(NC(=O)NC4CCCCC4)cc3C(=O)N([C@@H](C)CO)C[C@H]2C)cc1 | active
6 | COCC(=O)Nc1ccc2c(c1)C(=O)N(C)[C@@H]1CC[C@@H](CC(=O)N3CCc4ccccc4C3)O[C@@H]1CO2 | inactive
7 | O=C(C[C@H]1CC[C@@H]2[C@H](COC[C@@H](O)CN2C(=O)Nc2cccc(Cl)c2)O1)NCc1ccccc1F | active
8 | C[C@@H]1CN([C@H](C)CO)C(=O)c2cc(NS(=O)(=O)c3ccccc3)ccc2O[C@@H]1CN(C)C(=O)Nc1cccc2ccccc12 | active
9 | COc1ccc(NC(=O)Nc2ccc3c(c2)C(=O)N([C@@H](C)CO)C[C@H](C)[C@@H](CN(C)Cc2ccccc2)OCCCC[C@@H](C)O3)cc1 | inactive
10 | Cc1ccc2sc(C)nc2c1 | inactive
11 | C[C@H](CO)N1C[C@H](C)[C@@H](CN(C)Cc2ccc(C(F)(F)F)cc2)Oc2ccc(NS(=O)(=O)c3ccc(Cl)cc3)cc2CC1=O | inactive
12 | COc1cccc(C#Cc2ccc3c(c2)O[C@H](CN(C)C(=O)c2ccccn2)[C@H](C)CN([C@H](C)CO)S3(=O)=O)c1 | active
13 | COc1ccc(NC(=O)Nc2ccc3c(c2)C(=O)N([C@H](C)CO)C[C@H](C)[C@@H](CN(C)CC2CCCCC2)OCCCC[C@@H](C)O3)cc1 | inactive
14 | COc1ccc2c3c(n(c2c1)C)[C@@H](CO)N(C[C@]13CCN(CC1)S(=O)(=O)c1cn(cn1)C)C(=O)Nc1ccc(cc1)F | inactive
15 | C[C@H](CO)N1C[C@H](C)[C@@H](CN(C)Cc2ccc(-c3ccccc3)cc2)Oc2ccc(NC(=O)Nc3ccc(F)cc3)cc2CC1=O | active
16 | CC(=O)OC1CCC2(C)C(CCC3(C)C2CC=C2C4CC(C)(C)CCC4(C(=O)O)CCC23C)C1(C)C (stereo not given) | inactive
17 | O=C1CN(S(=O)(=O)Cc2ccccc2)C[C@H]2[C@H](c3ccc(C#Cc4cccc(F)c4)cc3)[C@@H](CO)N12 | active
18 | COc1ccccc1[C@@H](NC(=O)C1CCN(CCn2cnc3c2c(=O)n(C)c(=O)n3C)CC1)c1ccccn1 | inactive
19 | C[C@@H]1CCCCO[C@@H](CN(C)Cc2ccc3c(c2)OCO3)[C@@H](C)CN([C@H](C)CO)C(=O)c2cc(NC(=O)Nc3ccc(F)cc3)ccc2O1 | inactive
20 | C[C@@H]1CN([C@H](C)CO)C(=O)Cc2cc(NC(=O)Nc3ccccc3)ccc2O[C@H]1CN(C)Cc1ccc(Cl)c(Cl)c1 | active

Row | SMILES | cytotoxicity call
21 | Cl.NCCCCC(N)C(=O)O (stereo not given) | inactive
22 | C[C@@H]1CN([C@H](C)CO)C(=O)c2cccc(NC(=O)c3nc4ccccc4s3)c2O[C@@H]1CN(C)S(=O)(=O)c1cn(C)cn1 | inactive
23 | NC(CO)C(=O)O (stereo not given) | active
24 | C[C@@H]1CCCCO[C@@H](CN(C)S(=O)(=O)c2ccc(Cl)cc2)[C@H](C)CN([C@@H](C)CO)C(=O)c2cc(NS(=O)(=O)c3ccc(Cl)cc3)ccc2O1 | inactive
25 | C[C@@H]1CCCCO[C@@H](CN(C)C(=O)NC2CCCCC2)[C@H](C)CN([C@H](C)CO)C(=O)c2cc(NS(=O)(=O)c3ccc(F)cc3)ccc2O1 | inactive
26 | Cc1noc(C)c1NC(=O)N(C)C[C@H]1OCCCC[C@H](C)Oc2ccc(NC(=O)c3ccccc3)cc2C(=O)N([C@H](C)CO)C[C@@H]1C | inactive
27 | NC1CCN(C(=O)c2c[nH]c3ccccc23)CC1 | inactive
28 | C[C@H](CO)N1C[C@H](C)[C@H](CN(C)Cc2ccc(Oc3ccccc3)cc2)Oc2c(NC(=O)NC3CCCCC3)cccc2C1=O | active
29 | C[C@H](CO)N1C[C@H](C)[C@@H](CN(C)CC2CC2)OCCCC[C@H](C)Oc2ccc(NC(=O)Nc3ccc(F)cc3)cc2C1=O | inactive
30 | COc1ccc(S(=O)(=O)N[C@@H]2C=C[C@H](CC(=O)N3CCN(c4ccccc4)CC3)O[C@@H]2CO)cc1 | inactive
31 | C[C@@H]1CN([C@@H](C)CO)C(=O)c2cc(NS(=O)(=O)c3ccc(F)cc3)ccc2O[C@@H]1CN(C)Cc1ccc(Cl)c(Cl)c1 | inactive
32 | COc1ccc(CN(C)C[C@H]2OCCCC[C@@H](C)Oc3ccc(NC(=O)Nc4cccc5ccccc45)cc3C(=O)N([C@H](C)CO)C[C@@H]2C)cc1 | active
33 | C[C@@H]1CCCCO[C@@H](CN(C)C(=O)Nc2ccc(C(F)(F)F)cc2)[C@H](C)CN([C@@H](C)CO)C(=O)c2cc(NC(=O)Cc3ccccc3)ccc2O1 | inactive
34 | C[C@@H]1CN([C@@H](C)CO)C(=O)c2cc(NC(=O)Nc3ccc4c(c3)OCO4)ccc2O[C@@H](C)CCCCO[C@@H]1CN(C)Cc1ccc2c(c1)OCO2 | inactive
35 | Cc1noc(C)c1S(=O)(=O)Nc1ccc2c(c1)CC(=O)N([C@@H](C)CO)C[C@@H](C)[C@@H](CN(C)C(=O)Nc1ccc3c(c1)OCO3)O2 | inactive
36 | C[C@@H]1CN([C@@H](C)CO)C(=O)CCCn2nncc2CO[C@H]1CN(C)S(=O)(=O)c1ccc(-c2ccccc2)cc1 | inactive
37 | C[C@H](CO)N1C[C@H](C)[C@@H](CN(C)C(=O)Nc2ccc(C(F)(F)F)cc2)OCCCC[C@H](C)Oc2ccc(NS(C)(=O)=O)cc2C1=O | inactive
38 | COCC(=O)Nc1ccc2c(c1)C(=O)N(C)[C@H]1CC[C@@H](CC(=O)NC3Cc4ccccc4C3)O[C@@H]1CO2 | inactive
39 | CCCC(=O)Nc1ccc2c(c1)OC[C@@H](C)N(Cc1ccc(-c3ccccn3)cc1)C[C@@H](C)[C@H](OC)CN(C)C2=O | inactive
40 | CC(=O)N1[C@@H](CO)[C@H](c2ccccc2)C12CN(C(=O)CN1CCOCC1)C2 | inactive
